Shown are actives, neighbours in structure and some others; about 12% of the full set was active somewhere.
G9a inh – qHTS Assay for Inhibitors of Histone Lysine Methyltransferase G9a; Histone-lysine N-methyltransferase EHMT2 (Homo sapiens), Q96KQ7; G9a H3K9 monomethylation, AlphaScreen, 2 h; Potency, µM (highest dose often 102 µM), inactives show top-dose activity, negative = inhibition, hits mostly inhibitors; 8.8% of 350,000 active; AID 504332, 2011; note: % is set by controls: 0 for no effect and ±100 for the full control effect; nearly all actives have a fitted effect of over 75% in size
Target sequence (Q96KQ7 913-1193 limits assumed): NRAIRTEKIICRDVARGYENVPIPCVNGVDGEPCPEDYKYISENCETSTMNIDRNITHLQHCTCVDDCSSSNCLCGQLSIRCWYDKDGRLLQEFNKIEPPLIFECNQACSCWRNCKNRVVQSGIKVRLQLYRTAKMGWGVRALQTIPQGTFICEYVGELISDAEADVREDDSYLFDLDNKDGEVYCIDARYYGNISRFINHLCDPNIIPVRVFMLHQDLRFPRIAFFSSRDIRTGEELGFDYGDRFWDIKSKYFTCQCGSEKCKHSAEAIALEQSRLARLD
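Step 1: enzyme (final 20 nM) with compound, 15 min RT. Step 2: substrate peptide 500 nM and SAM 20 uM, 2 h RT. Step 3: anti-H3K9me1 antibody and AlphaScreen beads, 10 min, then plate read.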
BAZ2B block – qHTS Assay for Inhibitors of BAZ2B; AID 504333, 2011; Bromodomain adjacent to zinc finger domain protein 2B (Homo sapiens), Q9UIF8; AlphaScreen BAZ2B-H3K14Ac peptide displacement; Potency, µM (series often up to 114 µM), for inactives: at the highest dose activity change, negative = inhibition, usual class: inhibitors; 4.4% of 360,000 active; note: % is set by controls: 0 for no effect and ±100 for the full control effect; nearly all actives have a fitted effect of over 60% in size
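BAZ2B (50 nM) with biotin-H3(5-23)K14Ac peptide (50 nM) in PBS pH 7.4, 0.01% Tween-20, preformed 30 min, then compound 30 min at room temperature; top concentration 110uM. AlphaScreen streptavidin donor/nickel chelate acceptor beads (10 ug/mL final), 20 min dark, signal read.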
JMJD2A Tudor – qHTS Assay for Inhibitors of JMJD2A-Tudor Domain; Lysine-specific demethylase 4A (Homo sapiens), O75164; AlphaScreen JMJD2A-Tudor / H3K4me3 peptide binding; Potency, µM (highest dose often 114 µM), for the others: top-dose activity change, negative = inhibition, actives largely listed as inhibitors; 4.4% of 390,000 active; note: % is set by controls: 0 for no effect and ±100 for the full control effect; nearly all actives have a fitted effect of over 50% in size
PLK1 PBD inh – qHTS for Inhibitors of PLK1-PDB (polo-like kinase 1 - polo-box domain): Primary Screen | Plk1 PBD binding of FITC phosphopeptide, fluorescence polarization | Potency, µM, for the others: max response, negative = inhibition, actives largely listed as inhibitors | 2.8% of 360,000 active; note: series mostly up to about 57 µM; % is set by controls: 0 for no effect and ±100 for the full control effect; nearly all actives have a fitted effect of over 65% in size
HP1b chromo inh – HTS for Inhibitors of HP1-beta Chromodomain Interactions with Methylated Histone Tails. Chromobox protein homolog 1 (Homo sapiens), P83916. AlphaScreen HP1-beta / biotin-H3K9me3 peptide binding. Potency, µM (series often up to 114 µM), for inactives: at the highest dose activity change, negative = inhibition, usual class: inhibitors. 0.56% of 390,000 active. AID 540317, 2011; note: nearly all actives have a fitted effect of over 70% in size
Target sequence (P83916 whole entry, looked up): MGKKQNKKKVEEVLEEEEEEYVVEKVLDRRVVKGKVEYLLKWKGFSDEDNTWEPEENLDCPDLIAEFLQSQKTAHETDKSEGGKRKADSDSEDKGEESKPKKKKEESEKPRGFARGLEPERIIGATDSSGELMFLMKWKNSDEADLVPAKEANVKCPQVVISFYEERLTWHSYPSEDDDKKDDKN
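AlphaScreen: HP1-beta (50 nM) preformed 30 min with biotin-H3(1-18)K9me3 peptide (50 nM) in PBS pH 7.4, 0.01% Tween-20. Compound added for 30 min at RT, then streptavidin donor/nickel chelate acceptor beads (10 ug/mL) for 30 min.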
Sfp inh – qHTS Assay for Inhibitors of Bacillus subtilis Sfp phosphopantetheinyl transferase (PPTase); Potency, µM, for inactives: largest response in the series, negative = inhibition, most hits filed as inhibitors; 3.5% of 310,000 active; Biochemical Sfp PPTase activity, qHTS; 4'-phosphopantetheinyl transferase ffp (Bacillus subtilis), Q9F4F7;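 note: the enzyme is Sfp with the accession as filed and its product quenches rhodamine fluorescence; 0% = enzyme reaction without inhibitor and -100% = no enzyme wells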
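Buffer: 50 mM Hepes-Na pH 7.6, 10 mM MgCl2, 0.01% Nonidet P-40, 0.01% BSA. Enzyme 15 nM, pre-exposed to compound 15 min; substrates then added and fluorescence change tracked over 30 min.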
Active calls of the source: *; ? = inconclusive; nt = no result given; [ ] = remark or other dose. Calls come from the whole dose curve; as a rule, active = well fitted curve in the direction sought with a large enough effect; inconclusive = small, poorly fitted or top-dose-only effect, or another doubt; inactive = no such curve, though single readings can be large; an effect the other way counts as inactive or inconclusive. Potency is the fitted concentration of half-maximal effect.

SMILES	G9a inh	BAZ2B block	JMJD2A Tudor	PLK1 PBD inh	HP1b chromo inh	Sfp inh
COc1ccc(CCNc2nc3ccccc3c3nc(-c4cccc(C)c4)nn23)cc1OC	0%[59 µM]	-10%	-28%	nt	11%	nt
O=C(NC(Cc1ccccc1)C(=O)O)/C(=C\c1ccco1)NC(=O)c1ccccc1 (stereo unspecified)	?	-29%	-19%[57.1 µM]	-24%	-13%	35µM*
COc1ccc(C(=O)NC(Cn2ccnc2)C(C)(C)C)cc1OC1CCN(C(C)C)CC1 (stereo unspecified)	?	-1%	-7%	4%	34%	14%
CC1=NN(c2nc3ccccc3[nH]2)C(=O)/C1=C/N(C)C	34%[59 µM]	22µM*	56µM*	-2%	48%	18%
CC(=O)C(Sc1ccc2nnc(-c3ccc(C)cc3)n2n1)C(C)=O	32µM*	-2%	?	0%	22%	-14%
Cc1ccc(C2C3=C(CC(C)(C)CC3=O)N=C3c4ccccc4C(=O)C32)cc1 (stereo unspecified)	5µM*	16µM*	45µM*	-10%	?	-17%
Cc1onc(-c2ccccc2Cl)c1C(=O)NNC(=O)c1ccccc1F	16%	4%	-5%	0%	30%	12%
Cc1ccc(C)c(N2CCN(C(=O)CCS(=O)(=O)c3ccc4c(c3)oc(=O)n4C)CC2)c1	-16%	-20%	-20%	-16%	36%	2%
CCCCC(=O)Nc1cc(-c2cn3cccnc3n2)ccc1C	5%[59 µM]	2%	-23%	nt	18%[57 µM]	nt
CC(NC(=O)Cn1ncc2c3ccccc3n(Cc3ccc(F)cc3)c2c1=O)c1ccccc1 (stereo unspecified)	13%[59 µM]	4%	-23%	nt	9%	nt
COC(=O)c1ccc(N2CCc3ccccc32)c([N+](=O)[O-])c1	16µM*	7.9µM*	14µM*	-10%	?	-10%
Cc1cccc(N2CCN(S(=O)(=O)c3cccc4nonc34)CC2C)c1 (stereo unspecified)	35µM*	nt	?	10%	-21%	13%
C=CCn1c(C(C)n2c(-c3cnccn3)nc3ccccc32)nc2ccccc21 (stereo unspecified)	nt	nt	nt	-9%	nt	nt
CC1(C)CC(NC(=O)Nc2ccc([N+](=O)[O-])cc2)CC(C)(C)N1	4%	-10%	-10%	-19%	19%	-1%
CCOC(=O)c1ccc(N2CCN(c3ccccc3OC)CC2)c(NC(=O)Nc2ccc(CC)cc2)c1	?	-21%	?	nt	27%	nt
CC(C)[C@H](NC(=O)N1CC(=O)Nc2ccccc21)C(=O)N[C@@H](C(=O)O)c1ccccc1	?	-6%	-11%	-11%	24%	5%
CCOC(=O)c1cnc2c(C)c(C)ccc2c1Nc1ccc(S(=O)(=O)Nc2ncccn2)cc1	-22%[59 µM]	-3%	-4%	-18%	24%	10%
Cc1ccc(NC(=O)Cc2ccc(-n3c(C)nc4cccnc43)cc2)cc1C	-32%[59 µM]	?	-10%	nt	49%	nt
CCCC[C@@H]1C[C@H]1C(NS(=O)(=O)c1cccc2cccnc12)c1ccc(-c2ccccc2)cc1 (stereo partly specified)	nt	nt	nt	nt	nt	-18%
O=c1c2ccccc2c(/C=N/n2cnnc2)c(O)n1-c1ccccc1	-10%[12.7 µM]	?	89µM*	-11%	19%	15%
COc1ccc(-c2cn(-c3ccccc3)nc2CO)cc1	-6%	7%	-12%	9%	31%	7%
O=C(CSc1ccc2nc(-c3ccccc3)cn2n1)Nc1ccccc1	-19%[59 µM]	4%	-3%	nt	14%	nt
NC(=O)CC[C@H](NC(=O)c1ccc(F)cc1)C(=O)OCC(=O)NCc1ccc(F)cc1	-3%	0%	14µM*	?	-9%	23%
CCOC(=O)CNS(=O)(=O)c1cc(-c2nn(C)c(=O)c3ccccc23)ccc1C	?	56µM*	?	-8%	-7%	11%
COc1ccc(CC(=O)OCC(=O)NCc2ccco2)cc1OC	50µM*	8%	-6%	-2%	37%	nt
SMILES	G9a inh	BAZ2B block	JMJD2A Tudor	PLK1 PBD inh	HP1b chromo inh	Sfp inh
Cc1c(C#N)c2ccccc2n1CC(=O)N1CCCC1	21%[12.7 µM]	32%	79µM*	30µM*	?	3%
S=C(NCCCN1CCOCC1)Nc1ccc(Nc2ccccc2)cc1	45µM*	?	-25%	?	-11%	-25%
O=C1[C@H]2[C@@H](C(=O)N1c1cccc3ccccc13)C1(C(=O)c3ccccc3C1=O)N1CCC[C@@H]21	40µM*	?	-9%	-3%	6%	?
O=c1[nH]c2c(s1)C(c1ccc(O)cc1)C1C3CCC(C3)C1S2 (stereo unspecified)	?	?	-35%	?	-20%	50µM*
C=CCOc1ccc(CN(C)CC(O)COc2ccc(CCC(C)=O)cc2)cc1 (stereo unspecified)	10µM*	-26%	1µM*	-9%	?	-26%
COc1cc(/C=N/NS(=O)(=O)c2ccc(C)c([N+](=O)[O-])c2)cc([N+](=O)[O-])c1O	40µM*	50µM*	-24%	-5%	-6%	-16%
COc1cccc(CNC(=O)CCCn2c(=O)c3cccn3c3ccc(F)cc32)c1OC	4%[59 µM]	0%	-3%	nt	41%	nt
CCCCNC(=O)C[C@@H]1C[C@@]2(C(=O)OC)CCCCC=C2N(Cc2cccc3ccccc23)C1=O	nt	nt	nt	2%	nt	nt
CN(CC(O)CN)CC(O)CN1CCCCC1 (stereo unspecified)	3.5µM*	-8%	-22%	0%	29%	-18%
O=C1CN(C(=O)c2ccccc2)c2ccccc2N1	6%[59 µM]	5%	-3%	-4%	18%	-3%
CCC(C)(C)n1nnnc1C(c1ccc(O)cc1)N1CCc2ccccc2C1 (stereo unspecified)	2.5µM*	-35%	89µM*	-19%	?	14µM*
CCCN1CCN(CCCNC(=O)CN2C(=O)COc3ccc(C(C)(C)C)cc32)CC1	nt	nt	nt	6%	nt	nt

High-throughput results deposited in PubChem BioAssay by National Center for Advancing Translational Sciences (NCATS).
